Test results from ChEMBL document CHEMBL1157539, “Thousands of chemical starting points for antimalarial lead identification” (Nature, 2010).

How the values were obtained:
Format in all cases: functional
Plasmodium falciparum [1] = assay: GSK_TCMDC: Inhibition of Plasmodium falciparum 3D7 in whole red blood cells, using parasite LDH activity as an index of growth. Test compounds present at 2uM
Plasmodium falciparum [2] = assay: GSK_TCMDC: Inhibition of Plasmodium falciparum Dd2 in whole red blood cells, using parasite LDH activity as an index of growth. Test compounds present at 2uM
HepG2 = assay: GSK_TCMDC: Percent inhibition of human HepG2 cell line. Test compounds present at 10uM.

Cc1cc2nc(-c3ccc(C(=O)NCc4ccc(Cl)c(Cl)c4)cc3)[nH]c2cc1C
Inhibition (Plasmodium falciparum [1]): 96%
Inhibition (Plasmodium falciparum [2]): 83%
Inhibition (HepG2): 6%

Cc1cc(-c2ccc3occ(CCN)c3c2)cnc1N
Inhibition (Plasmodium falciparum [1]): 92%
Inhibition (Plasmodium falciparum [2]): 56%
Inhibition (HepG2): 0%

Cc1cc(N)c2cc(NC(=O)/C=C/c3ccc([N+](=O)[O-])cc3)ccc2n1
Inhibition (Plasmodium falciparum [1]): 100%
Inhibition (Plasmodium falciparum [2]): 80%
Inhibition (HepG2): 76%

COc1ccc(C2CC(c3cccs3)=NN2C(=O)c2ccco2)cc1OC (stereo not given)
Inhibition (Plasmodium falciparum [1]): 100%
Inhibition (Plasmodium falciparum [2]): 97%
Inhibition (HepG2): 0%

CN(C)CCCn1cncc1-c1ccc2ncnc(Nc3ccc(OCc4ccccc4)cc3)c2c1
Inhibition (Plasmodium falciparum [1]): 100%
Inhibition (Plasmodium falciparum [2]): 100%
Inhibition (HepG2): 37%

COc1cccc(Nc2nc(C)cc(NC3CCCC3)n2)c1
Inhibition (Plasmodium falciparum [1]): 100%
Inhibition (Plasmodium falciparum [2]): 79%
Inhibition (HepG2): 41%

COc1ccc(Cn2cncc2CN(CCC(C)C)C(=O)c2ccc(Cl)nc2Cl)cc1.O=C(O)C(F)(F)F
Inhibition (Plasmodium falciparum [1]): 87%
Inhibition (Plasmodium falciparum [2]): 61%
Inhibition (HepG2): 19%

CC(C)c1cccc(OCC2CCN(c3ncc(C(=O)NC4CC4)cc3Cl)CC2)c1
Inhibition (Plasmodium falciparum [1]): 94%
Inhibition (Plasmodium falciparum [2]): 95%
Inhibition (HepG2): 9%

O=C(O)C(F)(F)F.O=S(=O)(NCCN1CCCC1)c1ccc(-c2ccc(CNCc3ccsc3)cc2)cc1F
Inhibition (Plasmodium falciparum [1]): 96%
Inhibition (Plasmodium falciparum [2]): 40%
Inhibition (HepG2): 27%

Cc1[nH]c(C)c(-c2ccc(Oc3ccc(O)cc3)cc2)c(=O)c1Cl
Inhibition (Plasmodium falciparum [1]): 91%
Inhibition (Plasmodium falciparum [2]): 87%
Inhibition (HepG2): 0%

CCC1CN2CCc3c([nH]c4ccc(OC)cc34)C2CC1CC1NCCc2cc(OC)c(OC)cc21.Cl (stereo not given)
Inhibition (Plasmodium falciparum [1]): 100%
Inhibition (Plasmodium falciparum [2]): 21%
Inhibition (HepG2): 17%

Cc1csc(NC(=O)c2cn(-c3ccccc3)nc2-c2cccs2)n1
Inhibition (Plasmodium falciparum [1]): 95%
Inhibition (Plasmodium falciparum [2]): 12%
Inhibition (HepG2): 0%

O=C(Nc1cccc(C(F)(F)F)c1)NC1CCN(c2ccnc3cc(Cl)ccc23)CC1.O=C(O)C(F)(F)F
Inhibition (Plasmodium falciparum [1]): 100%
Inhibition (Plasmodium falciparum [2]): 47%
Inhibition (HepG2): 13%

CCCC1(C)CSc2ccccc2C(c2ccccc2)N1 (stereo not given)
Inhibition (Plasmodium falciparum [1]): 87%
Inhibition (Plasmodium falciparum [2]): 2%
Inhibition (HepG2): 60%

Fc1ccc2[nH]c(-c3ccc(-c4ccc(CN5CCCCC5)cc4)cc3)nc2c1.O=C(O)C(F)(F)F
Inhibition (Plasmodium falciparum [1]): 98%
Inhibition (Plasmodium falciparum [2]): 100%
Inhibition (HepG2): 31%

CCc1c(CCNCCCCCCNC(C)(C)Cc2ccc3c(c2CC)OCO3)ccc(OC)c1OC.Cl
Inhibition (Plasmodium falciparum [1]): 100%
Inhibition (Plasmodium falciparum [2]): 50%
Inhibition (HepG2): 100%

CN1CCc2cc(O)c(NS(=O)(=O)c3ccc(-c4ccc(Cl)cc4)cc3)cc2CC1.Cl
Inhibition (Plasmodium falciparum [1]): 100%
Inhibition (Plasmodium falciparum [2]): 3%
Inhibition (HepG2): 7%

O=C(NCCCN1CCOCC1)c1ccc(-c2cccc(NC(=O)c3ccc(Cl)c(Cl)c3)c2)cc1
Inhibition (Plasmodium falciparum [1]): 100%
Inhibition (Plasmodium falciparum [2]): 68%
Inhibition (HepG2): 3%

Cc1n[nH]c2cc(Nc3ccnc(Nc4ccc(CN5CCOCC5)cc4)n3)ccc12
Inhibition (Plasmodium falciparum [1]): 97%
Inhibition (Plasmodium falciparum [2]): 5%
Inhibition (HepG2): 22%

COC(=O)c1ccc2c(-c3nc4ccc(OC)cc4[nH]3)c[nH]c2c1
Inhibition (Plasmodium falciparum [1]): 95%
Inhibition (Plasmodium falciparum [2]): 31%
Inhibition (HepG2): 0%

O=C(O)C(F)(F)F.OCC1CCN(Cc2ccc(-c3cccc(-c4nc5ccccc5[nH]4)c3)cc2)CC1
Inhibition (Plasmodium falciparum [1]): 100%
Inhibition (Plasmodium falciparum [2]): 6%
Inhibition (HepG2): 21%

COc1ccc(CNCc2ccc(F)cc2)cc1-c1ccc(S(=O)(=O)NCCN2CCCC2)cc1.O=C(O)C(F)(F)F
Inhibition (Plasmodium falciparum [1]): 91%
Inhibition (Plasmodium falciparum [2]): 25%
Inhibition (HepG2): 38%

N#Cc1cccc(C(=O)Nc2ccc(-c3nc4ccccc4[nH]3)cc2)c1
Inhibition (Plasmodium falciparum [1]): 91%
Inhibition (Plasmodium falciparum [2]): 38%
Inhibition (HepG2): 33%

CC(C)(C)COC(=O)c1ccc(NC(=O)N[C@@H](Cc2ccc(O)cc2)C(=O)NC2CCN(Cc3ccc(O)cc3)C2)cc1.O=C(O)C(F)(F)F (stereo not given in full)
Inhibition (Plasmodium falciparum [1]): 94%
Inhibition (Plasmodium falciparum [2]): 21%
Inhibition (HepG2): 3%

CN1CCN(CCCN(Cc2cccc(-c3cccc(CNCCc4ccccc4)c3)c2)C(=O)Nc2ccccc2)CC1.O=C(O)C(F)(F)F
Inhibition (Plasmodium falciparum [1]): 97%
Inhibition (Plasmodium falciparum [2]): 82%
Inhibition (HepG2): 92%

COc1cccc(C2CCN(CCN3CCC(CNC(=O)c4ccc(-c5ccc(C(F)(F)F)cc5)cc4)CC3)CC2)c1
Inhibition (Plasmodium falciparum [1]): 100%
Inhibition (Plasmodium falciparum [2]): 42%
Inhibition (HepG2): 41%

Cc1[nH]n(-c2cccc(Cl)c2)c(=O)c1-c1ccc(Cl)cc1
Inhibition (Plasmodium falciparum [1]): 99%
Inhibition (Plasmodium falciparum [2]): 41%
Inhibition (HepG2): 0%

COc1cccc(-c2cnc(N)c(-c3nc4ccc(F)cc4[nH]3)c2)c1.Cl
Inhibition (Plasmodium falciparum [1]): 97%
Inhibition (Plasmodium falciparum [2]): 43%
Inhibition (HepG2): 47%

CC(C)(C)c1ccc(OCC(=O)NC2CCN(c3ccnc4cc(Cl)ccc34)C2)cc1.O=C(O)C(F)(F)F (stereo not given)
Inhibition (Plasmodium falciparum [1]): 98%
Inhibition (Plasmodium falciparum [2]): 100%
Inhibition (HepG2): 17%

COc1ccc2c(=NN=Cc3cccc(F)c3)cc(C)[nH]c2c1
Inhibition (Plasmodium falciparum [1]): 100%
Inhibition (Plasmodium falciparum [2]): 100%
Inhibition (HepG2): 17%
